Bioassay records as filed in PubChem.
In the library only some 0.19% were active in any assay of this set; here they are far more common.
Bcl-XL Bim block: disrupts Bim peptide binding to human Bcl-XL; Q07817; bead flow cytometry, fluorescence; inhibition, % at 10 µM; hit rate 0.04% among 190,000; AID 1007
Bcl-2 Bim block: disrupts Bim peptide binding to human Bcl-2; P10415; Bead-based flow cytometry, Bim peptide-Bcl-2 binding; inhibition, % at 10 µM; hit rate 0.06% among 190,000; in the data active = inhibition above about 40%;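 note: 0% = no compound wells with probe peptide and 100% = reference peptide inhibitor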
Bcl-B Bim block: inhibitors of Bim-Bcl-B interaction, human; bead-based flow cytometry, Bim peptide-Bcl-B binding; inhibition, % at 10 µM; hit rate 0.073% among 190,000; AID 951;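 note: 0% = tracer peptide without compound and 100% = reference inhibitor peptide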
Target sequence (Q9HD36 whole entry, looked up): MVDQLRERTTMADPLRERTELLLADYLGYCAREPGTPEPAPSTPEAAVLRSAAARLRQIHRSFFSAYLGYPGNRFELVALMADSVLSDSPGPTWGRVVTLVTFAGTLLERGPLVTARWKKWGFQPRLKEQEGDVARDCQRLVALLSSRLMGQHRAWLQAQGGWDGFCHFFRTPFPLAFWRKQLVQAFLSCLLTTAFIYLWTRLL
Bfl-1 Bim block: disrupts Bim binding to human Bfl-1; hit rate 0.12% among 190,000; Bead-based flow cytometry, Bim-Bfl-1 binding inhibition; Q16548; AID 1008; inhibition, % at 10 µM;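 note: 0% = wells without compound plus tracer and 100% = blocker peptide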
Bim-Bcl-W: inhibitors of Bim-Bcl-W interaction, human | bead-based flow cytometry, Bim peptide-Bcl-W binding | inhibition, % at 10 µM | Q92843 | hit rate 0.02% among 190,000;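 note: 0% = bound tracer without compound and 100% = peptide blocker; higher means less fluorescent Bim peptide bound to Bcl-W beads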
Target sequence (Q92843 whole entry, looked up): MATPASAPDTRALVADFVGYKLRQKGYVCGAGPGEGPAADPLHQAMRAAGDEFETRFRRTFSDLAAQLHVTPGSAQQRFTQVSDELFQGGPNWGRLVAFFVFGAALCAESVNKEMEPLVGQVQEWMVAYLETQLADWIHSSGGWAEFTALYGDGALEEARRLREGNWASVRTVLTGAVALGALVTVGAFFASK
An asterisk follows results filed as active. Cut-off read from the data, not from the text of the source, unless noted: active = inhibition above about 40%.

SMILES	Bcl-XL Bim block	Bcl-2 Bim block	Bcl-B Bim block	Bfl-1 Bim block	Bim-Bcl-W
CC1CCN(C2(O)C(=O)Nc3ccc(Br)cc32)CC1 (configuration not stated)	63*	47*	57*	6	17
O=C(NC1=C(Nc2ccc(Cl)cc2)C(=O)c2ccccc2C1=O)c1ccccc1	-10	9	-6	32	1
CCOC(=O)N1CCN(c2c(NCCc3ccccc3)c(=O)c2=O)CC1	-5	-5	-2	-7	-1
O=C(Cc1ccccc1)N/N=C/c1cccn1-c1ccc([N+](=O)[O-])cc1	25	31	50*	21	26
Cc1c(NC(=O)c2ccc(Br)s2)c(=O)n(-c2ccccc2)n1C	5	1	2	7	5
Cc1ccc(-c2nnc(Cc3ccc(Cl)cc3)o2)cc1	28	92*	87*	67*	35
CCOc1ccc(CNc2ccc(N3CCCC3)cc2)cc1	6	13	-12	42*	28
CN(Cc1cccs1)C(=O)CCc1c[nH]c2ccccc12	-1	48*	50*	20	1
O=C(C[n+]1ccc(-c2nnc3n2CCC3)cc1)c1ccc(Cl)c(Cl)c1	14	11	43*	2	25
COC(=O)Cc1ccc(NC(=S)N2CCN(c3cccc(O)c3)CC2)cc1	12	18	50*	2	11
CCOc1cc(CNc2ccc(N3CCCC3)cc2)cc(Cl)c1OC	0	1	0	4	3
COc1ccc(Cl)cc1-n1c(C)cc(C=O)c1C	29	86*	84*	62*	20
COc1ccc(NC(=O)CN2C(=O)N(C)Cc3ccccc32)c(C)c1	0	1	2	3	0
C#CCOCCOCCOCCNc1nc(N2CCN(C(=O)[C@H]([C@@H](C)CC)n3cc([C@@H](N)CC(C)C)nn3)CC2)nc(N2CCN(C(=O)[C@H](Cc3cc4ccccc4[nH]3)n3cc([C@@H](N)Cc4ccc(O)cc4)nn3)CC2)n1	0	80*	71*	57*	-5
COc1ccc(S(=O)(=O)NCCOc2cccc3cccnc23)cc1OC	3	76*	65*	44*	0
CCn1c(C)nc2cc(C(=O)N/N=C/c3ccc(O)c(O)c3O)ccc21	13	34	9	52*	38
COc1ccc(OC)c(N=c2ssnc2Cl)c1	0	5	-15	41*	7
O=C(O)CCCNc1cc(N2CCC3(CC2)OCCO3)c2noc3c2c1C(=O)c1ccccc1-3	26	23	5	42*	37
Clc1ccc(Cl)c2sc(N3CCCC3)nc12	0	-9	-5	-9	1
O=c1nc2c(O)cccn2c2c1c(=O)[nH]c1ccccc12	47*	24	4	36	32
C=CCNc1nc(=S)[nH]c2cc(OC)c(OC)cc12	19	3	16	1	12
CN(C)S(=O)(=O)c1ccc(NC(=O)COC(=O)C2COc3ccccc3O2)cc1 (configuration not stated)	0	2	1	-1	0
O=C(COC(=O)C1CCN(S(=O)(=O)c2cccc3cccnc23)CC1)c1ccccc1	-3	0	-4	-3	0
COc1cccc(CN(C)C(=O)c2cc(COc3ccc4ncccc4c3)on2)c1	-3	-5	-13	-5	-2
Cc1cc(Cl)c(S(=O)(=O)Nc2cccc(O)c2)cc1OCC(N)=O	-7	1	-5	0	-4
SMILES	Bcl-XL Bim block	Bcl-2 Bim block	Bcl-B Bim block	Bfl-1 Bim block	Bim-Bcl-W
CC(Sc1cnccn1)C(=O)O (configuration not stated)	-3	-2	-2	-2	-1
Cc1ccc(-c2cc(-c3ccc4c(c3)OCO4)c(C#N)c(N)n2)o1	-1	5	-3	24	7
CNC(=S)N/N=C/C1=CCC2CC1C2(C)C (configuration not stated)	2	69*	65*	52*	13
CC(=O)OCCNc1cc(Sc2nc3ccccc3[nH]2)c2nonc2c1[N+](=O)[O-]	0	2	0	44*	9
CCN1/C(=C/C=C/c2oc3ccc4ccccc4c3[n+]2CC)Oc2ccc3ccccc3c21	45*	8	0	35	26
Cc1c(NC(=O)CS(=O)(=O)c2ccccc2)c(=O)n(-c2ccccc2)n1C	1	0	3	8	5
O=C(CCC1CCCCC1)NCc1ccccn1	-3	-6	-5	-7	-1
O=C(c1cc(=O)c2ccccc2o1)N1CCN(c2cccc(Cl)c2)CC1	0	-3	0	-8	3
COc1ccccc1Cn1nnc2c(=O)[nH]c(C3CCN(C(=O)c4ccc(F)cc4)CC3)nc21	2	-1	57*	-1	5
